Screening results from PubChem BioAssay.
KB-V1 cytotox: kills drug-selected multidrug resistant KB-V1 cells; 400,000 compounds, 3.4% hits; KB-V1 MDR cells viability, CellTiter-Glo, 72 h; AID 1347076; Potency, µM (highest dose often 46.1 µM), actives largely listed as cytotoxic; note: nearly all actives have a fitted effect of over 60% in size
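KB-V1, DMEM (no phenol red) + 10% FBS; cpd pin-transferred, titration series; 72 h, 37 degrees C; CellTiter-Glo, luminescence. Data normalized, curve-fit.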
Nrf2 inh: Nrf2 pathway inhibition | 360,000 compounds, 2.1% hits | Potency, µM (doses to about 46 µM), hits mostly inhibitors | A549 ARE-Fluc reporter, luciferase luminescence, 18-24 h; note: nearly all actives have a fitted effect of over 60% in size
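Nrf2 function is reported as luminescence of an ARE-controlled luciferase in A549 cells. Compounds were tested at several concentrations, and a CellTiter-Fluor read on the same wells flagged cytotoxicity.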
PI4K2A inh: inhibitors of human PI4K2A; Q9BTU6; purified PI4K2A, ADP-Glo luminescence, 1 h; hits give low values; activity change, negative = inhibition, % at 76.9 µM; 420,000 compounds, 0.13% hits; in the data active = activity change below about -50%; inconclusive = mostly about -30% to -49%
Target sequence (Q9BTU6 whole entry, looked up): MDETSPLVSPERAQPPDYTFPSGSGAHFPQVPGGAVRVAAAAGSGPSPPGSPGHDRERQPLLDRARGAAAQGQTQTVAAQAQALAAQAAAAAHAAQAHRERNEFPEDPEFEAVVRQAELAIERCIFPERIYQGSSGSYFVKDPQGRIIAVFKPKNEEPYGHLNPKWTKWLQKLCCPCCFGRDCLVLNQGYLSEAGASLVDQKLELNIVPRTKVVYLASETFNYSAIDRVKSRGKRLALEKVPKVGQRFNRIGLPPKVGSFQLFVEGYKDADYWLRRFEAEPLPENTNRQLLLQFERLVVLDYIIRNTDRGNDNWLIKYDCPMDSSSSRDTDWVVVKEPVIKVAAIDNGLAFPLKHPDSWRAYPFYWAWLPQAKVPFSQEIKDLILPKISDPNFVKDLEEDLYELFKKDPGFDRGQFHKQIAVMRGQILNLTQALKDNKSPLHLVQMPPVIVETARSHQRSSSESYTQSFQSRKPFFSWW
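Compounds are screened against recombinant PI4K2A using PI as substrate and ATP, the latter dispensed at 300 microM. Reactions run one hour at ambient temperature before ADP-Glo detection; full inhibition defined by wells lacking enzyme.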
KB-3-1 cytotox: KB-3-1 parental cell cytotoxicity; KB-3-1 viability, CellTiter-Glo ATP luminescence, 72 h; Potency, µM (top dose mostly 46.1 µM), usual class: cytotoxic; 400,000 compounds, 1.4% hits; note: nearly all actives have a fitted effect of over 60% in size
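KB-3-1 cells, DMEM (no phenol red) + 10% FBS; compound by pin transfer, 72 h, 37 °C. Readout: CellTiter-Glo luminescence after 10 min. Data normalized, curve-fitted.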
A549 tox: kills or reduces viability of A549 cells in Nrf2 counter-screen | A549 ARE-Fluc cells, CellTiter-Fluor viability, 18-24 h | Potency, µM (titrated, usually from 46 µM), usual class: inhibitors | 390,000 compounds, 0.16% hits | AID 504648
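A549 ARE_Fluc cells in 5% FBS OPTI-MEM were exposed to compounds in concentration-response for 18-24 h at 37 deg C. Viability was read by CellTiter-Fluor fluorescence (Ex 405/Em 525) after 30 min, before the luciferase read.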
Giardia killer: Giardia lamblia killing. Giardia lamblia trophozoite viability. activity change, % at 7.66 µM, hits read low. 340,000 compounds, 0.15% hits; in the data active = activity change below about -80%; inconclusive = between about -30% and that limit;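 note: parasites exposed to compound for two days anaerobically before the ATP read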
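Giardia trophozoites, 100 cells per well, were exposed to compounds for 48 hrs at 37 deg C under anaerobic conditions; viability was then read as ATP content by bioluminescence after 15-30 min at room temperature.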
Hits are given with their value; n = inactive; u = inconclusive; x = no result shown; [ ] = dose if it differs, or a comment. An excerpt weighted towards active compounds, which were near 5.7% of everything screened. Unless noted, calls come from the whole dose curve; as a rule, active = well fitted curve in the direction sought with a large enough effect; inconclusive = small, poorly fitted or top-dose-only effect, or another doubt; inactive = no such curve, though single readings can be large; an effect the other way counts as inactive or inconclusive.

SMILES | KB-V1 cytotox | Nrf2 inh | PI4K2A inh | KB-3-1 cytotox | A549 tox | Giardia killer
Fc1ccc(Cc2nnc(-c3cccs3)o2)cc1 | n | u | n | n | n | n
CCOC(=O)c1cccc(NC(=O)Nc2cc(OC)ccc2OC)c1 | n | 21µM | n | n | n | n
COc1ccccc1N(CC(=O)NC1CCCCC1)S(=O)(=O)c1ccccc1 | n | n | n | n | n | n
CC1=NN(C(N)=S)C(=O)C1N=Nc1ccccc1 (centres undefined) | n | u | n | n | n | n
COc1ccc(CC(=O)NCC(c2cccs2)S(=O)(=O)c2ccc(Cl)cc2)cc1 (centres undefined) | x | x | n | x | n | x
COc1ccc(-c2cnc(OC(C)(C)C)nc2OC(C)(C)C)cc1OC | u | 23µM | n | u | u | n
COc1ccc(NC(=O)c2ccc(-n3cccn3)c([N+](=O)[O-])c2)cc1 | u | u | n | n | n | n
Nc1nc(CSC(=S)N2CCN(c3ccccc3)CC2)nc(Nc2ccccc2)n1 | 3.3µM | 16µM | n | n | n | n
O=C(CSc1ccc2ccccc2c1)Nc1ccncc1 | n | 7.3µM | n | n | n[1.84 µM] | n
O=C(CCCSc1nc2ccccc2[nH]1)Nc1nnc(-c2ccccc2)o1 | n | n | n | n | n | n
Cn1c(/C(C#N)=C(\O)c2ccc([N+](=O)[O-])s2)nc2ccccc21 | n | n | n | n | n | -86
COc1ccc(NC(=O)Cc2csc(COc3cccc(C)c3)n2)cc1OC | u | 23µM | n | u | n | x
CC1CC=CC2C1C(=O)N(Cc1ccccc1)C2c1ccc(F)c(/C=C/c2ccccc2)c1 (centres undefined) | x | n | x | x | n | n
O=C(OCc1ccccc1)N(CCCCN(CCCNCc1ccccc1)C(=O)OCc1ccccc1)CCCNCc1ccccc1 | u | u | n | 16µM | u | n
CCN(CC)C(=O)c1sc2nc(-c3ccccn3)[nH]c(=O)c2c1C | u | n | n | u | n | n
COC[C@H]1CCCN1c1cccc2c1S(=O)(=O)N(C1CC1)CC[C@@H](C)O2 | x | x | n | x | x | x
CCCc1cnc2c(c1SCC(=O)N1CCC(C)CC1)c(=O)n(C)c(=O)n2C | n | x | n | n | n | x
O=C(O/N=C\c1ccc(N2CCCCC2)c([N+](=O)[O-])c1)c1cccc(Cl)c1 | u | n | n | u | n | n
Clc1ccc(C2Nc3cccc4cccc(c34)N2)c(Cl)c1 | n | n | n | u | n | n
COc1ccc(N2CCN(CCCNC(=O)CN3CCN(Cc4ccccc4C)C3=O)CC2)cc1 | n | u | n | u | n | n
Cc1ccc(C(=O)n2c3ccccc3c3ccccc32)cc1 | 8.2µM | x | n | 10.3µM | n | n
CCCC(C)NC(=O)CN(Cc1ccco1)S(=O)(=O)c1ccccc1 (centres undefined) | n | n | n | n | n | n
COc1ccc(-c2csc(NC(=O)c3cccc(S(=O)(=O)N4CCN(C)CC4)c3)n2)cc1 | n | 14.6µM | n | n | n | n
CCCOc1ccc(Cn2c(=O)oc3ccc(C)cc32)cc1OC | 11.6µM | u | n | n | n | n
O=C(NNc1nc(-c2ccc(Cl)cc2)cs1)c1ccco1 | 21µM | u | n | u | u | n
SMILES | KB-V1 cytotox | Nrf2 inh | PI4K2A inh | KB-3-1 cytotox | A549 tox | Giardia killer
COc1ccc(C(NC(=O)COc2ccc(C#N)cc2)c2ccc(OC)cc2)cc1 | n | x | x | n | x | x
CN(C)c1cccc(/C=C(\C#N)c2ccccc2)c1 | u | u | n | 5.8µM | n | n
O=C(COc1ccccc1Cl)Nc1ccc(CN2CCOCC2)cc1 | n | 23.1µM | n | n | n | n
Cc1cc(/C=C2/C(=N)N3C(=NC2=O)SN=C3S(C)(=O)=O)c(C)n1-c1ccc(F)cc1 | n | n | n | n | u | n
O=C(Nc1ccncc1)C1C(=O)c2ccccc2N(Cc2ccccc2)C1=O (centres undefined) | n | u | x | n | n | n
Cc1ccc(-n2c(SCC(=O)c3c(N)n(C)c(=O)n(C)c3=O)nc3sc4c(c3c2=O)CCCC4)c(C)c1 | 21µM | u | n | u | n | n
CCCCN1CCN(C2=Nc3ccccc3Sc3ccccc32)CC1 | x | x | n | x | x | x
Cn1c(NCCCN2CCOCC2)nc2c1c(=O)n(Cc1ccc(Cl)c(Cl)c1)c(=O)n2C | 15µM | n | n | n | n | n
Nc1c(NC2CCCCC2)c2ccccc2oc1=O | 16µM | n | n | n | n | n
Cn1c(=O)c(=O)n(C)c2cc(N3CCCC3)c(NC(=O)c3ccc(C(C)(C)C)cc3)cc21 | n | n | n | n | n | x
CN(CC(=O)Nc1cccc(F)c1)C(=O)CCSc1ccc(F)cc1 | u | u | n | 8.2µM | u | n
COc1cccc(-c2nnc3n2N=C(c2ccccc2OC)CS3)c1 | x | u | x | x | n | x
CC(CC(=O)Nc1cccc(S(=O)(=O)N2CCCCC2)c1)c1ccccc1 (centres undefined) | n | 13µM | n | n | u | n
O=C(Cn1cnc2c(cnn2-c2ccc(Cl)cc2)c1=O)N1CCN(c2ccccc2)CC1 | 5.17µM | n | n | n | n | n
CCC(C)NC(=S)Nc1ccc(C(=O)OC)cc1 (centres undefined) | u | 18µM | n | n | n | n
CC(C)[C@@H]1OC(=O)[C@@H]2CCCN2C(=O)[C@H](C)OC(=O)[C@H](C)[C@@H](C(C)C)NC(=O)[C@@H]2CCCN2C(=O)[C@H]([C@H](C)Cc2ccccc2)NC(=O)[C@@H]2CCCN2C(=O)[C@@H](C(C)C)N(C)C1=O | x | x | n | x | x | x
COC(=O)[C@]12C[C@H](CC(=O)NCc3ccc(OC)c(OC)c3)C(=O)N(Cc3cccc4ccccc34)C1=C[C@H](COCc1ccccc1)O[C@@H]2C | x | x | n | x | x | x
COc1ccc(NC(=O)Nc2cc(F)ccc2C)cc1 | u | 21µM | n | u | n | n
COc1cc2nc(Nc3cccc(F)c3)nc(N)c2cc1OC | u | n | n | n | n | n
N#Cc1ccc(Cn2ccc3ccc(-c4ccc5ccn(C(=O)c6ccccc6)c5c4)cc32)cc1 | x | x | n | x | x | x
CCOC(=O)c1cnc(SC)nc1Nc1cccc2ccccc12 | 11.6µM | n | n | n | n | n
Cc1ccccc1CCNC(=O)c1ccc(Cl)c(S(=O)(=O)N2CC(C)OC(C)C2)c1 (centres undefined) | 1.84µM | 5.17µM | n | 5.17µM | n | n
CC(=O)Nc1ccc(/C=C/c2nc3ccccc3s2)cc1 | n | x | x | n | x | x
COc1cc2c(cc1NC(=O)CSc1nc3ccccc3[nH]1)oc1ccccc12 | n | 18µM | n | n | u | n
COc1ccc([N+](=O)[O-])cc1NC(=O)CSCc1ccccc1 | n | n | n | n | n | n
CCOCC(=O)Nc1nc2ccc(OC)cc2s1 | n | x | n | n | n | n
Cc1ccc(S(=O)(=O)Nc2nc3ccccc3nc2NCc2ccco2)cc1 | u | u | n | n | n | n
